Experimental data published in PubChem BioAssay (NCATS).
Records with an inconclusive call do not appear. The source made the active and inactive calls. Calls come from the whole dose curve; as a rule, active = well fitted curve in the direction sought with a large enough effect; inconclusive = small, poorly fitted or top-dose-only effect, or another doubt; inactive = no such curve, though single readings can be large; an effect the other way counts as inactive or inconclusive.

Columns and labels:
[1] = biological target: ATP-dependent 6-phosphofructokinase (Trypanosoma brucei brucei) (UniProt O15648); assay: qHTS Assay to Find Inhibitors of T. brucei phosphofructokinase: hit validation (AID 492961);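 note: luminescence reports ADP formed as PFK phosphorylates fructose-6-phosphate with ATP; % is set by controls: 0 for no effect and ±100 for the full control effect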
ATP-dependent 6-phosphofructokinase (Trypanosoma brucei brucei), sequence (O15648 whole entry, looked up): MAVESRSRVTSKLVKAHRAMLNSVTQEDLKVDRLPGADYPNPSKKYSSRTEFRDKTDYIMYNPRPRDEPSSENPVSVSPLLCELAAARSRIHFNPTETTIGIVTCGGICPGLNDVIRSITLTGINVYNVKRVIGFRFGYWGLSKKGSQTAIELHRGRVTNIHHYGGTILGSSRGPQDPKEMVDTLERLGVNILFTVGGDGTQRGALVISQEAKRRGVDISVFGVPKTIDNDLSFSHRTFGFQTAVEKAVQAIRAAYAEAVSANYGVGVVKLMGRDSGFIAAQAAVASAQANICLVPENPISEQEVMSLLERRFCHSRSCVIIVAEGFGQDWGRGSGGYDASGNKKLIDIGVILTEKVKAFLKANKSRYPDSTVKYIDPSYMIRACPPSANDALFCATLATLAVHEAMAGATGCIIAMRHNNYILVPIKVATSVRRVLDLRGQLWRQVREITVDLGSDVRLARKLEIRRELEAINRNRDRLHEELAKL
Method in brief: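 Percent activity derived from corrected luminescence, normalized between 0x and 1x enzyme controls, then fitted to concentration-response curves. Conditions: 1.25 nM PFK, 0.1 mM ATP, 0.5 mM F6P, 45 min RT.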

[2] = qHTS profiling for inhibitors of Plasmodium falciparum proliferation (AID 504749); note: potency is the fitted concentration of half-maximal effect;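 for activity, negative = inhibition: 0% = DMSO vehicle and full inhibition = artemisinin control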; for all read-outs here: nearly all actives have a fitted effect of over 60% in size; details: P. falciparum in erythrocytes, SYBR Green DNA, 72 h; for activity, negative = inhibition: at 28.7 µM (top of the series)
Method in brief: (§1)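 Quantitative HTS: compounds pinned into medium, infected erythrocytes added (0.3% parasitemia, 2.5% hematocrit), 72 h culture at 37 C under 5% CO2. Saponin/Triton lysis with SYBR Green I, overnight RT, then fluorescence read.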

3D7 = assay: as above; details: P. falciparum in erythrocytes, SYBR Green DNA, 72 h; series mostly up to 28.7 µM
Method in brief: as §1

ATS189 = assay: as above; details: P. falciparum in erythrocytes, SYBR Green DNA, 72 h; series mostly up to 28.7 µM
Method in brief: as §1

CP191 = assay: as above; details: P. falciparum in erythrocytes, SYBR Green DNA, 72 h; series mostly up to 28.7 µM
Method in brief: as §1

CP211 = assay: as above; details: P. falciparum in erythrocytes, SYBR Green DNA, 72 h; series mostly up to 28.7 µM
Method in brief: as §1

CP217 = assay: as above; details: P. falciparum in erythrocytes, SYBR Green DNA, 72 h; series mostly up to 28.7 µM
Method in brief: as §1

CP238 = assay: as above; details: P. falciparum in erythrocytes, SYBR Green DNA, 72 h; series mostly up to 28.7 µM
Method in brief: as §1

CP252 = assay: as above; details: P. falciparum in erythrocytes, SYBR Green DNA, 72 h; series mostly up to 28.7 µM
Method in brief: as §1

CP262 = assay: as above; details: P. falciparum in erythrocytes, SYBR Green DNA, 72 h; series mostly up to 28.7 µM
Method in brief: as §1

Dd2 = assay: as above; details: P. falciparum in erythrocytes, SYBR Green DNA, 72 h; series mostly up to 28.7 µM
Method in brief: as §1

FAB9 = assay: as above; details: P. falciparum in erythrocytes, SYBR Green DNA, 72 h; series mostly up to 28.7 µM
Method in brief: as §1

N140 = assay: as above; details: P. falciparum in erythrocytes, SYBR Green DNA, 72 h; series mostly up to 28.7 µM
Method in brief: as §1

TAB109 = assay: as above; details: P. falciparum in erythrocytes, SYBR Green DNA, 72 h; series mostly up to 28.7 µM
Method in brief: as §1

AA1029 = assay: as above; details: P. falciparum in erythrocytes, SYBR Green DNA, 72 h; series mostly up to 28.7 µM
Method in brief: as §1

AS120 = assay: as above; details: P. falciparum in erythrocytes, SYBR Green DNA, 72 h; series mostly up to 28.7 µM
Method in brief: as §1

CP185 = assay: as above; details: P. falciparum in erythrocytes, SYBR Green DNA, 72 h; series mostly up to 28.7 µM
Method in brief: as §1

CP265 = assay: as above; details: P. falciparum in erythrocytes, SYBR Green DNA, 72 h; series mostly up to 28.7 µM
Method in brief: as §1

CP286 = assay: as above; details: P. falciparum in erythrocytes, SYBR Green DNA, 72 h; series mostly up to 28.7 µM
Method in brief: as §1

P94_40 = assay: as above; details: P. falciparum in erythrocytes, SYBR Green DNA, 72 h; series mostly up to 28.7 µM
Method in brief: as §1

Nc1nc2[nH]cc(CCc3ccc(C(=O)NC(CCC(=O)O)C(=O)O)cc3)c2c(=O)[nH]1 (centres undefined)
active: Potency ([2]; parasite line A) 0.126 µM | Potency ([2]; parasite line B) 0.199 µM | Potency (3D7) 8.91 µM | Potency (ATS189) 0.224 µM | Potency (CP191) 0.158 µM | Potency (CP211) 3.79 µM | Potency (CP217) 0.0562 µM | Potency (CP238) 11.2 µM | Potency (CP252) 0.158 µM | Potency (CP262) 0.426 µM | Potency (Dd2) 5.01 µM | Potency (FAB9) 0.316 µM | Potency (N140) 3.16 µM | Potency (TAB109) 11.2 µM
inactive: Potency [1]

CC(=O)OC1C([N+]2(C)CCCCC2)C[C@H]2C3CC[C@H]4C[C@H](OC(C)=O)C([N+]5(C)CCCCC5)CC4(C)C3CCC12C (some centres undefined)
inactive: Potency [1] | activity, negative = inhibition ([2]; parasite line A) -25% | activity, negative = inhibition ([2]; parasite line B) 8.8% | Potency (3D7) | Potency (AA1029) | Potency (AS120) | Potency (ATS189) | Potency (CP185) | Potency (CP191) | Potency (CP217) | Potency (CP238) | Potency (CP252) | Potency (CP262) | Potency (CP265) | Potency (CP286) | Potency (Dd2) | Potency (FAB9) | Potency (N140) | Potency (P94_40) | Potency (TAB109)

CC[C@@]1(O)CC2CN(CCc3c([nH]c4ccccc34)[C@](C(=O)OC)(c3cc4c(cc3OC)N(C)C3[C@@](O)(C(=O)OC)C(OC(C)=O)[C@]5(CC)C=CCN6CC[C@@]43C65)C2)C1 (some centres undefined)
inactive: Potency [1]
active: Potency ([2]; parasite line A) 2.51 µM | Potency ([2]; parasite line B) 1.12 µM | Potency (3D7) 2 µM | Potency (AA1029) 3.16 µM | Potency (AS120) 2.82 µM | Potency (ATS189) 3.98 µM | Potency (CP185) 2.24 µM | Potency (CP191) 2.82 µM | Potency (CP211) 2.69 µM | Potency (CP217) 3.55 µM | Potency (CP238) 3.16 µM | Potency (CP252) 3.55 µM | Potency (CP262) 1.69 µM | Potency (CP265) 2.24 µM | Potency (CP286) 0.794 µM | Potency (Dd2) 0.355 µM | Potency (N140) 3.55 µM | Potency (P94_40) 3.55 µM | Potency (TAB109) 3.16 µM

COc1cc(/C=C2\CCC/C(=C\c3ccc(O)c(OC)c3)C2=O)ccc1O
inactive: Potency [1] | Potency (CP262)
active: Potency ([2]; parasite line A) 11.2 µM | Potency ([2]; parasite line B) 10 µM | Potency (3D7) 11.2 µM | Potency (AA1029) 12.6 µM | Potency (AS120) 8.91 µM | Potency (CP185) 11.2 µM | Potency (CP191) 10 µM | Potency (CP211) 16.9 µM | Potency (CP217) 11.2 µM | Potency (CP238) 10 µM | Potency (CP265) 14.1 µM | Potency (Dd2) 11.2 µM | Potency (N140) 11.2 µM | Potency (P94_40) 12.6 µM | Potency (TAB109) 12.6 µM

OC[C@@H](O)C(O[C@@H]1O[C@@H](CO)[C@H](O)[C@H](O)[C@H]1O)[C@H](O)[C@@H](O)CO (some centres undefined)
inactive: Potency [1] | activity, negative = inhibition ([2]; parasite line A) 12% | activity, negative = inhibition ([2]; parasite line B) 4.36% | Potency (3D7) | Potency (AA1029) | Potency (AS120) | Potency (ATS189) | Potency (CP185) | Potency (CP191) | Potency (CP211) | Potency (CP217) | Potency (CP238) | Potency (CP252) | Potency (CP262) | Potency (CP265) | Potency (CP286) | Potency (Dd2) | Potency (FAB9) | Potency (N140) | Potency (P94_40) | Potency (TAB109)

Clc1ccc(CS[C@@H](Cn2ccnc2)c2ccc(Cl)cc2Cl)cc1
active: Potency ([2]; parasite line A) 3.16 µM | Potency ([2]; parasite line B) 2.24 µM | Potency (3D7) 2.82 µM | Potency (AA1029) 3.55 µM | Potency (AS120) 1.26 µM | Potency (ATS189) 3.16 µM | Potency (CP185) 3.98 µM | Potency (CP191) 3.55 µM | Potency (CP217) 3.16 µM | Potency (CP252) 3.98 µM | Potency (CP265) 3.16 µM | Potency (CP286) 3.55 µM | Potency (Dd2) 4.47 µM | Potency (N140) 1.41 µM | Potency (P94_40) 3.55 µM | Potency (TAB109) 3.55 µM
inactive: Potency [1]

CC(C)C(=O)OCC(=O)[C@@]12OC(C3CCCCC3)O[C@@H]1CC1C3CCC4=CC(=O)C=C[C@]4(C)C3[C@@H](O)C[C@@]12C (some centres undefined)
active: Potency ([2]; parasite line A) 0.794 µM | Potency ([2]; parasite line B) 0.562 µM | Potency (3D7) 1 µM | Potency (AA1029) 0.891 µM | Potency (AS120) 0.794 µM | Potency (ATS189) 0.891 µM | Potency (CP185) 0.794 µM | Potency (CP191) 0.708 µM | Potency (CP211) 1.35 µM | Potency (CP217) 0.794 µM | Potency (CP238) 1 µM | Potency (CP252) 1 µM | Potency (CP265) 1 µM | Potency (CP286) 0.794 µM | Potency (Dd2) 1.41 µM | Potency (FAB9) 2 µM | Potency (N140) 0.794 µM | Potency (P94_40) 0.891 µM | Potency (TAB109) 0.708 µM
inactive: Potency [1]

CCCCC(=O)OC1CCC2C3CCc4cc(O)ccc4C3CC[C@]12C (some centres undefined)
active: Potency (N140) 11.2 µM
inactive: Potency [1] | activity, negative = inhibition ([2]; parasite line A) -29.6% | Potency (3D7) | Potency (AA1029) | Potency (CP185) | Potency (CP211) | Potency (CP217) | Potency (CP238) | Potency (CP252) | Potency (CP262) | Potency (CP265) | Potency (CP286) | Potency (FAB9) | Potency (TAB109)

CC(C)CCCC(C)C1CC(=O)C2=C3CCC4CC(O)CCC4(C)C3CCC21C (centres undefined)
active: Potency (Dd2) 12.6 µM
inactive: Potency [1] | activity, negative = inhibition ([2]; parasite line A) 4.35% | activity, negative = inhibition ([2]; parasite line B) -0.553% | Potency (AA1029) | Potency (AS120) | Potency (ATS189) | Potency (CP185) | Potency (CP191) | Potency (CP211) | Potency (CP217) | Potency (CP238) | Potency (CP252) | Potency (CP262) | Potency (CP265) | Potency (FAB9) | Potency (N140) | Potency (P94_40) | Potency (TAB109)
